Values joined by “and” are separate entries in the source; they are usually repeats but may differ in a detail not shown here. Identical values can stand only once. About 4,000 (25%) of roughly 16,000 compounds were called active. Not shown: some 26% with an inconclusive outcome. The call rests on the fitted dose curve; in most records, active means well fitted curve in the direction sought with a large enough effect; inconclusive means small, poorly fitted or top-dose-only effect, or effect the other way; inactive means no such curve, though single readings can be large or run the other way. A selection follows. Some compounds were tested as several samples or in several runs, with calls that do not always agree.
Each molecule was assayed against Cytochrome P450 2C9 (Homo sapiens) (UniProt P11712) (assay: Cytochrome panel assay with activity outcomes). Conditions: recombinant CYP, pro-luciferin dealkylation, luminescence, p450-cyp2c9; series mostly up to 57.1 µM; activity, negative = inhibition: at the top concentration.
Cytochrome P450 2C9 (Homo sapiens), sequence (P11712 whole entry, looked up): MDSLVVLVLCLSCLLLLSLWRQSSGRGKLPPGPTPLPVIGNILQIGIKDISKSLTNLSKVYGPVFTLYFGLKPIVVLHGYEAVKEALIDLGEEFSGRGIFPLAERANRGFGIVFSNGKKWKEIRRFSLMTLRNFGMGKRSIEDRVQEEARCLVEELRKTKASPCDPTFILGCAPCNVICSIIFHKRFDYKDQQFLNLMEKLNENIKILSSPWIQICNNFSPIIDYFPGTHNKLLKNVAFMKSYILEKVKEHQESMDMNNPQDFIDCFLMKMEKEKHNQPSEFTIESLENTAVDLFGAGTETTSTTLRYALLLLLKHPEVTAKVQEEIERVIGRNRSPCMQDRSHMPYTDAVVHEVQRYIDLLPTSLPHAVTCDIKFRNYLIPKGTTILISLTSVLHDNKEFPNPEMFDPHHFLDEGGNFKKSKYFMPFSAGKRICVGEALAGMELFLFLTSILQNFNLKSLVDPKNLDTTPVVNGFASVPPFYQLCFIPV
On the % scale 0 is the no-effect control and ±100 the full control effect.

| SMILES | AC50 | activity, negative = inhibition |
| --- | --- | --- |
| COc1cc2nc3c(c([Si](C)(C)C(C)(C)C)c2cc1OC)Cn1c-3cccc1=O | 15.8 µM (active) |  |
| [O-][N+](CCO)(CCO)c1ncnc2nc[nH]c12 |  | 27.7% [at 11.4 µM] (inactive) |
| Cc1ccccc1OCC(=O)N/N=C1\CCOc2c(C)cccc21 |  | -0.88% (inactive) |
| COc1ccc2nc3cc(Cl)ccc3c(Nc3ccc(O)c(CN4CCN(C)CC4)c3)c2c1 |  | -28.4% [at 11.4 µM] (inactive) |
| Cc1scc2c1N(C(=O)CN1CCN(C)CC1)c1ccccc1NC2=O | inactive and 2.51 µM (active) |  |
| CCn1nc(C)c(NC(=O)/C=C/c2cnn(C)c2C)c1C |  | 6.79% (inactive) |
| Nc1ccc(Sc2cnn(-c3ccccc3)c(=O)c2Cl)cc1 | 1 µM (active) |  |
| CN1CCN(c2ncc3nc(-c4ccc(F)cc4)c(=O)n(C4CC4)c3n2)CC1 | 12.6 µM (active) |  |
| O=C(Nc1ccnc(-c2cccnc2)n1)c1ccccc1Cl | 15.8 µM (active) |  |
| Nc1nc(NCc2ccccc2)nc(Nc2cccc(F)c2)c1[N+](=O)[O-] |  | 19.2% (inactive) |
| CCOC(=O)c1c(C)n(C)c2ccc(OC)c(NC(=O)CN3CCCCC3)c12 |  | -6.07% (inactive) |
| C#CCOC(=O)Nc1ccc(=O)n(Cc2c(Cl)cccc2Cl)c1 | 1.58 µM (active) |  |
| COc1ccc(C2C(=O)N(CCc3ccccc3)CC(=O)N2C2CCCC2)cc1 (stereo not drawn) | 22.4 µM (active) |  |
| Cn1cccc1C(=O)N1CCC2(CCCN(c3ccc(-c4ccccc4)cc3)C2)CC1 | 15.8 µM (active) |  |
| CC(SCc1cn2cc(Cl)ccc2n1)C(=O)O (stereo not drawn) |  | -37.7% (inactive) |
| COc1ccc(NC(=O)N2CCCC3(CCNCC3)C2)cc1 |  | -5.11% (inactive) |
| CCNC(=S)NNC(=O)c1cccc(Br)c1 |  | -10.1% (inactive) |
| COC(=O)c1sccc1NC(=O)CSc1cc(Cl)ccc1Cl | 7.08 µM (active) |  |
| COc1ccc(-c2ccc(C(=S)N3CCN(C(C)=O)CC3)o2)cc1 | 3.98 µM (active) |  |
| COc1cccc(-c2nccc(NC3CCNCC3)n2)c1 |  | 9.19% [at 2.29 µM] (inactive) |
| CN(C)C(=O)c1ccc(-c2cc(NCc3ccccc3)ncn2)cc1 |  | 6.12% [at 2.29 µM] (inactive) |
| C[C@@H]1/C=C\CC(=O)OC[C@H](C)C(=O)N[C@@H](C)C(=O)OC1 |  | 5.57% [at 11.4 µM] (inactive) |
| O=C1N=C(N2CCC(Cc3ccccc3)CC2)S/C1=C/c1cn[nH]c1-c1ccccc1 | 0.447 µM (active) |  |
| COc1cc(C(=O)N2CCN(C(=O)c3ccccc3)CC2)cc(OC)c1OC |  | -11% (inactive) |

| SMILES | AC50 | activity, negative = inhibition |
| --- | --- | --- |
| COc1cccc(-c2cncnc2NCc2cccnc2)c1 |  | -10.5% [at 2.29 µM] (inactive) |
| CNc1ncnc2ccc(-c3ccccc3C#N)cc12 |  | -10.6% [at 2.29 µM] (inactive) |
| CCCCc1nc(SCC(=O)Nc2ncccn2)n[nH]1 | inactive |  |
| CC(=O)N1CCC[C@@]2(CCN(Cc3nccs3)C2)C1 |  | 1.75% (inactive) |
| NNS(=O)(=O)c1cc(C(=O)O)cc(C(=O)O)c1 |  | -5.43% [at 11.4 µM] (inactive) |
| Cc1ccccc1C(=O)c1c[nH]c(C(=O)NCC2CCCO2)c1 (stereo not drawn) |  | 25.6% (inactive) |
| c1ccc(SC(Sc2ccccc2)c2ccc3c(c2)OCO3)cc1 | 3.16 µM (active) |  |
| Cc1nc2cnc(Nc3ccccc3)nc2n(C2CC2)c1=O |  | -16.5% (inactive) |
| Cc1ncc([N+](=O)[O-])n1CCO |  | -6.17% [at 25.6 µM] (inactive) |
| NCCNC(=O)c1ncsc1-c1cccc(F)c1 |  | -13.3% (inactive) |
| CC(C)CC(=O)Nc1sc2c(c1C#N)CC(C)(C)NC2(C)C | inactive |  |
| C[C@@H]1O[C@@H](n2cc(F)c(=O)[nH]c2=O)[C@H](O)[C@@H]1O |  | 25.7% (inactive) |
| CC(C)(C)c1ccc(C(=O)NCCC(=O)NCc2ccco2)cc1 | 2.24 µM (active) |  |
| O=[N+]([O-])c1ccc(N2CCCC2)cc1NCc1ccccc1 | 1.58 µM (active) |  |
| C/C(=N/O)[C@@H]1C[C@H](CC(=O)O)C1(C)C |  | -6.68% [at 11.4 µM] (inactive) |
| COc1ccc(O[C@H]2C=C[C@@H](c3ccccc3)O[C@@H]2CO/N=C(\C)CCN2CCc3nc(-c4ccccc4)c(-c4ccccc4)cc3C2)cc1 |  | -13.6% [at 11.4 µM] (inactive) |
| Cc1ccccc1CS(=O)(=O)Cc1ccc(C(=O)NCc2cccnc2)o1 | 5.01 µM (active) |  |
| CC(NC(=O)c1ccc(Cn2cc([N+](=O)[O-])cn2)o1)c1ccccc1 (stereo not drawn) | 6.31 µM (active) |  |
| Cc1ccc(Oc2ncc(CN3CCOCC3)s2)cc1 |  | -12.5% (inactive) |
| CCCn1nc2cc(C(=O)NCc3ccccc3OC)ccc2c1OCC |  | -4.13% (inactive) |
| O=c1c2ccccc2c(-c2ccccc2)nn1Cc1ccc(Cl)cc1 | 8.91 µM (active) |  |
| O=C(Cc1ccccc1I)Nc1ccccc1 | 25.1 µM (active) |  |
| COCCNc1ncnc2ccc(-c3ccccc3C(F)(F)F)cc12 |  | 11% [at 2.29 µM] (inactive) |
| CNc1ncncc1-c1ccccc1OC |  | 6.03% [at 2.29 µM] (inactive) |
